# Positions count from the first letter of the chain named.
# What was measured:
# Assay in all cases: HT-SELEX; high values mean tight binding
# Conditions in all cases: protein: recombinant; vector His6-GST; dsDNA, one strand shown
# SALL4 ZFC4 WT (HT-SELEX) = molecular target: T1, SALL4 ZFC4 WT (HT-SELEX) (Mus musculus, UniProt Q8BX22 870-940)
# T1 sequence: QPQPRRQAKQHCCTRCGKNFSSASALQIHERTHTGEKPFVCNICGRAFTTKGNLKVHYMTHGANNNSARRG
# Outline: (§1)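 Up to 6 cycles of selection were run in triplicate. In each, purified recombinant mouse SALL4 zinc finger cluster 4 (residues 870–940, 1 µg) was incubated with library DNA (1.5 µg first cycle, 200 ng later) in 100 µl of 10 mM Tris–HCl pH 7.5, 50 mM NaCl, poly(dI-dC), DTT for 10 min at room temperature, then complexes were captured on Ni2+ beads, washed and PCR-amplified; final pools were MiSeq-sequenced and scanned for 6-mers. Binding signal is each canonical k-mer's read fraction as fold change versus the initial random library.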
# [1] = molecular target: T2, SALL4 ZFC4 R900W (HT-SELEX) (Mus musculus, UniProt Q8BX22 870-940, R900W)
# T2 sequence: T1 sequence with R31W
# Outline: as §1
# [2] = molecular target: T3, SALL4 ZFC4 G921D (HT-SELEX) (Mus musculus, UniProt Q8BX22 870-940, G921D)
# T3 sequence: T1 sequence with G52D
# Outline: as §1
Sequence,binding signal (SALL4 ZFC4 WT (HT-SELEX)),binding signal [1],binding signal [2]
CTGCAA,0.58 ± 0.0126 fold-change vs cycle 0,0.651 ± 0.015 fold-change vs cycle 0,0.729 ± 0.0483 fold-change vs cycle 0
ACAAAG,1.19 ± 0.0417 fold-change vs cycle 0,1.36 ± 0.0499 fold-change vs cycle 0,1.3 ± 0.0198 fold-change vs cycle 0
ACTGGA,0.84 ± 0.022 fold-change vs cycle 0,0.993 ± 0.0196 fold-change vs cycle 0,1.01 ± 0.0605 fold-change vs cycle 0
ACCTGG,0.46 ± 0.021 fold-change vs cycle 0,0.537 ± 0.0102 fold-change vs cycle 0,0.635 ± 0.0393 fold-change vs cycle 0
AAAGTC,1.1 ± 0.0483 fold-change vs cycle 0,1.25 ± 0.0636 fold-change vs cycle 0,1.24 ± 0.0652 fold-change vs cycle 0
CTACAC,0.733 ± 0.0291 fold-change vs cycle 0,0.845 ± 0.0188 fold-change vs cycle 0,0.893 ± 0.0116 fold-change vs cycle 0
ACTAAC,1.38 ± 0.0461 fold-change vs cycle 0,1.53 ± 0.0676 fold-change vs cycle 0,1.43 ± 0.0927 fold-change vs cycle 0
AAACTC,1.19 ± 0.0627 fold-change vs cycle 0,1.3 ± 0.0461 fold-change vs cycle 0,1.28 ± 0.0858 fold-change vs cycle 0
AACCTA,1.37 ± 0.0609 fold-change vs cycle 0,1.47 ± 0.0701 fold-change vs cycle 0,1.4 ± 0.0994 fold-change vs cycle 0
AACCCA,0.813 ± 0.0466 fold-change vs cycle 0,0.894 ± 0.0477 fold-change vs cycle 0,0.963 ± 0.0141 fold-change vs cycle 0
CACAAG,0.713 ± 0.0143 fold-change vs cycle 0,0.853 ± 0.0253 fold-change vs cycle 0,0.901 ± 0.0111 fold-change vs cycle 0
ACATGG,0.798 ± 0.0238 fold-change vs cycle 0,0.918 ± 0.032 fold-change vs cycle 0,0.959 ± 0.0218 fold-change vs cycle 0
AAGAAG,1.4 ± 0.0333 fold-change vs cycle 0,1.63 ± 0.0977 fold-change vs cycle 0,1.45 ± 0.147 fold-change vs cycle 0
AGTATC,1.37 ± 0.0932 fold-change vs cycle 0,1.48 ± 0.12 fold-change vs cycle 0,1.44 ± 0.125 fold-change vs cycle 0
ATCATC,1.5 ± 0.034 fold-change vs cycle 0,1.56 ± 0.0669 fold-change vs cycle 0,1.49 ± 0.0918 fold-change vs cycle 0
AAACTA,1.88 ± 0.106 fold-change vs cycle 0,1.85 ± 0.13 fold-change vs cycle 0,1.68 ± 0.169 fold-change vs cycle 0
CCCGTA,0.415 ± 0.0258 fold-change vs cycle 0,0.477 ± 0.0181 fold-change vs cycle 0,0.557 ± 0.0362 fold-change vs cycle 0
ATTTGA,1.85 ± 0.0312 fold-change vs cycle 0,1.79 ± 0.0613 fold-change vs cycle 0,1.65 ± 0.0905 fold-change vs cycle 0
ATGCAT,1.33 ± 0.0832 fold-change vs cycle 0,1.27 ± 0.0798 fold-change vs cycle 0,1.26 ± 0.0876 fold-change vs cycle 0
AGTATA,2.16 ± 0.0916 fold-change vs cycle 0,2.13 ± 0.148 fold-change vs cycle 0,1.85 ± 0.204 fold-change vs cycle 0
CGTCCA,0.318 ± 0.0103 fold-change vs cycle 0,0.381 ± 0.0253 fold-change vs cycle 0,0.504 ± 0.0811 fold-change vs cycle 0
CCATAC,0.84 ± 0.0342 fold-change vs cycle 0,0.88 ± 0.0149 fold-change vs cycle 0,0.931 ± 0.0299 fold-change vs cycle 0
AGCCTG,0.325 ± 0.0218 fold-change vs cycle 0,0.402 ± 0.0338 fold-change vs cycle 0,0.531 ± 0.0708 fold-change vs cycle 0
ACTTGC,0.656 ± 0.0276 fold-change vs cycle 0,0.723 ± 0.0488 fold-change vs cycle 0,0.815 ± 0.0179 fold-change vs cycle 0
ATGACA,1.36 ± 0.0915 fold-change vs cycle 0,1.41 ± 0.0578 fold-change vs cycle 0,1.39 ± 0.11 fold-change vs cycle 0
ATTTAC,1.95 ± 0.0871 fold-change vs cycle 0,1.9 ± 0.0674 fold-change vs cycle 0,1.69 ± 0.111 fold-change vs cycle 0
AATCAT,2.57 ± 0.14 fold-change vs cycle 0,2.12 ± 0.0633 fold-change vs cycle 0,1.93 ± 0.164 fold-change vs cycle 0
AGTCTG,0.76 ± 0.0287 fold-change vs cycle 0,0.869 ± 0.0157 fold-change vs cycle 0,0.92 ± 0.0107 fold-change vs cycle 0
CCTACA,0.76 ± 0.0346 fold-change vs cycle 0,0.876 ± 0.0282 fold-change vs cycle 0,0.919 ± 0.0351 fold-change vs cycle 0
GTCAGA,0.728 ± 0.0316 fold-change vs cycle 0,0.836 ± 0.0595 fold-change vs cycle 0,0.887 ± 0.0403 fold-change vs cycle 0

# Source: article PMC9838217, “Structure of SALL4 zinc finger domain reveals link between AT-rich DNA binding and Okihiro syndrome”
